Source: PubChem BioAssay (EPA / NIEHS)
Inconclusive results are not listed. More than one record can exist for a structure, and the calls need not agree. Calls of active or inactive are those of the source. The calls were made as follows: active = hit-call score of the fitted dose curve at least 0.9, where 1 is the maximum; inconclusive = response in the unintended direction; inactive = score below 0.9.

Assays:
[1] = TOX21_p53_BLA_p2_viability: Viability Assessment in the Tox21 HCT-116 p53 Agonism Beta-lactamase Assay, Phase 2 (AID 2283591);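 also: compound exposure lasted 16 h at 37 °C; actives lower the ATP signal meaning cytotoxicity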
Summary of the method: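 Cytotoxicity readout: CellTiter-Glo ATP luminescence, 30 min at room temperature, after the beta-lactamase read. Cells were HCT116 exposed 16 h at 37C to compounds pin-transferred at 217-fold dilution from DMSO stocks.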

[2] = molecular target: Cellular tumor antigen p53 (Homo sapiens) (UniProt P04637); assay: TOX21_p53_BLA_p2_ratio: Tox21 HCT-116 p53 Agonism Beta-lactamase Assay, Ratio, Phase 2 (AID 2283592)
Summary of the method: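 HCT116 p53-bla; 4000 cells/well; 5 h pre-incubation; cpd in DMSO, 217-fold dilution; 16 h 37C/5% CO2; CCF4-AM 2 h RT; Ex 405, Em 460/530 ratio; DMSO = baseline; positive fitting direction.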

[3] = TOX21_p53_BLA_p3_viability: Viability Assessment in the Tox21 HCT-116 p53 Agonism Beta-lactamase Assay, Phase 3 (AID 2283593);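 also: cells exposed to compound for 16 h before reading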
Summary of the method: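 Cellular ATP was quantified by CellTiter-Glo luminescence, read after 30 min at room temperature. Beforehand, HCT116 cells (4000/well) received compound 5 h post-seeding, 217-fold diluted from DMSO, then incubated 16 h at 37C.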

[4] = molecular target: Cellular tumor antigen p53 (Homo sapiens) (UniProt P04637); assay: TOX21_p53_BLA_p3_ratio: Tox21 HCT-116 p53 Agonism Beta-lactamase Assay, Ratio, Phase 3 (AID 2283596)
Summary of the method: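 HCT116 p53-bla cells (4000/well) given compound in DMSO (217-fold dilution) after 5 h, incubated 16 h at 37C. CCF4-AM substrate 2 h at room temperature; 460/530 nm emission ratio, gain fitted against DMSO.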

[5] = TOX21_p53_BLA_p4_viability: Viability Assessment in the Tox21 HCT-116 p53 Agonism Beta-lactamase Assay, Phase 4 (AID 2283597);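 also: hits lower the luminescence signal meaning cytotoxicity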
Summary of the method: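 Cells plated, 5 h pre-incubation; DMSO compounds pinned (217-fold dilution); 16 h, 37C/5% CO2; CCF4-AM 2 h RT; CellTiter-Glo 30 min RT; luminescence read.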

[6] = molecular target: Cellular tumor antigen p53 (Homo sapiens) (UniProt P04637); assay: TOX21_p53_BLA_p5_ratio: Tox21 HCT-116 p53 Agonism Beta-lactamase Assay, Ratio, Phase 5 (AID 2283599)
Summary of the method: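 Beta-lactamase reporter ratio (blue 460 nm over green 530 nm, 405 nm excitation) after 2 h CCF4-AM loading, in HCT-116 cells exposed 16 h at 37 C to compounds pinned at 217-fold dilution. Increases relative to DMSO baseline scored.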

[7] = TOX21_p53_BLA_p5_viability: Viability Assessment in the Tox21 HCT-116 p53 Agonism Beta-lactamase Assay, Phase 5 (AID 2283600)
Summary of the method: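 4000 cells/well; 5 h pre-incubation; DMSO compounds pin-transferred, 217-fold dilution; 16 h, 37C/5% CO2; CCF4-AM 2 h RT; CellTiter-Glo 30 min RT; luminescence.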

[8] = molecular target: Cellular tumor antigen p53 (Homo sapiens) (UniProt P04637); assay: TOX21_p53_BLA_p4_ratio: Tox21 HCT-116 p53 Agonism Beta-lactamase Assay, Ratio, Phase 4 (AID 2283601)
Summary of the method: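 Signal is the blue/green (460nm/530nm) ratio of cleaved versus uncleaved CCF4-AM substrate, read after 2 h substrate loading. Cells were HCT116 carrying the p53-responsive beta-lactamase reporter, dosed 16 h at 37C, 5% CO2; CellTiter-Glo measured in parallel.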

Measured: AC50

Sequence of Cellular tumor antigen p53 (Homo sapiens) (P04637 whole entry, looked up): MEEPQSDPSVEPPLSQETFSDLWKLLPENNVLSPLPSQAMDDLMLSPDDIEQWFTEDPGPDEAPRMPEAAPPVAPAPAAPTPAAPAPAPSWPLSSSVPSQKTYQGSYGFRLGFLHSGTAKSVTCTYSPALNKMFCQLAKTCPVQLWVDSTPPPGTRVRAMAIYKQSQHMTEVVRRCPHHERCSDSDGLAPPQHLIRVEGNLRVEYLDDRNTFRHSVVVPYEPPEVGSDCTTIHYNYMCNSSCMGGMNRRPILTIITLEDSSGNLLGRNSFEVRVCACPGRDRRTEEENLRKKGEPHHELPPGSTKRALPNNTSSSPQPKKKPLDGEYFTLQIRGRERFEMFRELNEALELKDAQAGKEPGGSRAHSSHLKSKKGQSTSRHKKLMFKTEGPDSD

Nc1ccccc1[N+](=O)[O-]
inactive: all assays above

O=C(Nc1ccc2c(c1)Cc1ccccc1-2)C(F)(F)F
not listed: [3]
inactive: all other assays above

COC(=O)c1cccnc1
inactive: all assays above

C#CC(C)(O)CC(C)C (stereo not given)
inactive: [1] | [2] | [3] | [6] | [7]

O=[N+]([O-])c1ccc(O)cc1C(F)(F)F
inactive: [1] | [5] | [7]
active: [2] 28.2 µM | [4] 42 µM | [8] 45.6 µM

COCCOCCOCCO
not listed: [5]
inactive: all other assays above

COC(C)(C)CCCC(C)CC=O (stereo not given)
not listed: [3] | [5]
inactive: all other assays above

CCCCCC(=O)CC
not listed: [5]
inactive: all other assays above

OCCc1ccccc1
inactive: [1] | [2] | [3] | [4] | [8]

CCOC(=O)COC(=O)c1cc(Oc2ccc(C(F)(F)F)cc2Cl)ccc1[N+](=O)[O-]
inactive: [1] | [2] | [5] | [7]

COC(C)(C)CCO
inactive: [1] | [2] | [6] | [7] | [8]

CCCC[P+](CCCC)(CCCC)CCCC
inactive: [1] | [2] | [3] | [4] | [5] | [7] | [8]
active: [7] 14.5 µM

O=C(CC(=O)c1ccccc1)c1ccccc1
not listed: [3]
inactive: all other assays above

CCCCC1(COC(=O)CCC(=O)O)C(=O)N(c2ccccc2)N(c2ccccc2)C1=O
not listed: [3]
inactive: all other assays above

O=c1c(O)c(-c2ccc(O)cc2)oc2cc(O)cc(O)c12
inactive: [1] | [2] | [4] | [6] | [8]

NCC1CCCC(CN)C1 (stereo not given)
not listed: [3] | [5]
inactive: all other assays above

CCCC(=O)c1ccccc1
not listed: [7]
inactive: all other assays above

OCc1ccc(Cl)cc1Cl
not listed: [3]
inactive: all other assays above

CCCCCCCCCCCCCCN(CCO)CCO
not listed: [6]
inactive: all other assays above

CC(Oc1cc(Cl)ccc1Cl)C(=O)O (stereo not given)
inactive: [1] | [2] | [3] | [7]

C=C(CC(=O)O)C(=O)O
not listed: [3] | [6]
inactive: all other assays above

CCCN(CCC)S(=O)(=O)c1ccc(C(=O)O)cc1
inactive: all assays above

CCC(Cl)C(Cl)C(Cl)CC(Cl)C(Cl)C(C)Cl (stereo not given)
not listed: [2]
inactive: all other assays above

C=C(C)C(=O)OCCOCCOCCOCCOC(=O)C(=C)C
not listed: [2] | [6]
inactive: all other assays above

O=CCc1ccccc1
not listed: [6]
inactive: all other assays above

C=C(C#N)C(=O)OCC
not listed: [6]
inactive: all other assays above

CC1C2CC(CC2C2CCCC(O)C2)C1(C)C (stereo not given)
inactive: all assays above

CCOc1ccccc1O
inactive: [1] | [2] | [6] | [7] | [8]

CC(=O)C1(C)CC2=C(CCCC2(C)C)CC1C (stereo not given)
not listed: [3]
inactive: all other assays above

CN(C)C(=S)SC(=S)N(C)C
not listed: [7]
inactive: all other assays above

COC(=O)c1ccc(C)cc1C1=NC(C)(C(C)C)C(=O)N1 (stereo not given) (tested in a mixture with another compound)
inactive: [1] | [2] | [4] | [5] | [7]

COc1cc(CCC(C)=O)ccc1O
inactive: [2] | [3] | [6]

CC(C)CCCCCCc1ccc(OCCOCCO)cc1
inactive: [4] | [5] | [6] | [7] | [8]

CCCC[O][Al]([O]CCCC)[O]CCCC
inactive: [2] | [4] | [5] | [6] | [8]

CSCCC=O
not listed: [2] | [5]
inactive: all other assays above

CCCCN(CCCC)C(=O)N(CCCC)CCCC
not listed: [2] | [5]
inactive: all other assays above

CC(=O)OCCCc1ccccc1
inactive: [2] | [3] | [4] | [8]

C[C@H]1C[C@@H](O)CC(C)(C)C1
inactive: [2] | [4] | [6] | [8]

COC(CC(C)CCCC(C)(C)O)OC (stereo not given)
inactive: [1] | [5] | [8]

CC(C)c1ccccc1O
inactive: [2] | [3] | [4] | [5] | [7]

CC(C)C[C@H](NC(=O)OCC1c2ccccc2-c2ccccc21)C(=O)O
inactive: [2] | [5] | [7]

CCCCCCCCN1CCCC1=O
inactive: [4] | [6] | [7] | [8]

CCc1ncc(C)[nH]1
not listed: [2] | [3]
inactive: all other assays above

Cc1ccc(S(=O)(=O)Oc2ccc(N=Nc3ccc(-c4ccc(N=Nc5c(O)ccc6cc(S(=O)(=O)O)cc(S(=O)(=O)O)c56)c(C)c4)cc3C)cc2)cc1
not listed: [1] | [3]
inactive: all other assays above

CCC(=O)O[C@@H]1C[C@H]2CC[C@]1(C)C2(C)C
inactive: [4] | [6] | [8]

COc1ccccc1N=Nc1c(S(=O)(=O)O)cc2cc(S(=O)(=O)O)cc(NC(C)=O)c2c1O
inactive: [2] | [4] | [5] | [6] | [8]

C[C@@H]1CCN(C(=O)[C@H](CCCN=C(N)N)NS(=O)(=O)c2cccc3c2NC[C@H](C)C3)[C@@H](C(=O)O)C1
inactive: [4] | [7] | [8]

CC(C)CCCCCCCCCCCCCCC(=O)O
inactive: [2] | [3] | [4] | [6] | [8]

COc1ccc(N)c([N+](=O)[O-])c1
inactive: [3] | [4] | [6] | [7] | [8]

CC/C=C\CCOC(=O)CC
inactive: [3] | [4] | [6] | [8]

CCCCCCCCCCCCCCCC(=O)OC/C=C(C)/C=C/C=C(C)/C=C/C1=C(C)CCCC1(C)C
inactive: [1] | [3] | [4] | [7] | [8]

Cc1ccc(N)c(S(=O)(=O)O)c1
not listed: [2] | [5]
inactive: all other assays above

CC(=O)O[C@@H]1CC2CCC1(C)C2(C)C (stereo not given in full)
not listed: [2] | [5]
inactive: all other assays above

c1ccc(Oc2ccccc2)cc1
not listed: [1] | [7]
inactive: all other assays above

Nc1ccc(NCCO)c([N+](=O)[O-])c1
inactive: [2] | [5] | [8]

CC(C)CC(C)CC(O)CC(C)C (stereo not given)
not listed: [1]
inactive: all other assays above

c1ccc2[nH]cnc2c1
inactive: [1] | [3] | [4] | [5] | [8]

CCOc1ccc(N=Nc2ccc(C=Cc3ccc(N=Nc4ccc(OCC)cc4)cc3S(=O)(=O)O)c(S(=O)(=O)O)c2)cc1
inactive: [3] | [7] | [8]

C1CCCCC1
inactive: [1] | [5] | [6] | [7] | [8]
